Records with an inconclusive call do not appear. Activity calls are given as the source filed them. Rule for the calls, unless noted: active = hit-call score of the fitted dose curve at least 0.9, where 1 is the maximum; inconclusive = response in the unintended direction; inactive = score below 0.9.
What was measured:
[1] = molecular target: mouse Estrogen Receptor alpha (Era), Esr1 (gene 13982) (UniProt P19785); assay: NVS_NR_mERa: NovaScreen (NVS) Nuclear Receptor Binding Assay for mouse Estrogen Receptor alpha (Era) (AID 2283378);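 note: hit means loss of bound radioligand signal relative to DMSO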
Method in brief: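 Test chemicals competed against a specific radioligand for binding to cell-free mouse Era. Duplicate wells at 25 uM were read 18 hours later by filter-based radiodetection, with loss of signal against DMSO scored as activity.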

[2] = molecular target: Estrogen receptor beta (Homo sapiens) (UniProt Q92731); assay: OT_ER_ERbERb_1440: Odyssey Thera (OT) 24-hour HEK293T Protein-Complementation Assay for Estrogen Receptor-beta/-beta Homodimer (AID 2283380);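 note: fluorescence gain from ER beta LBD homodimer complementation read by laser scanning cytometry; scored as signal increase over DMSO baseline for both agonists and antagonists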
Method in brief: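 Fluorescence increase, nuclear for agonists or whole-cell for antagonists, relative to DMSO vehicle, quantified by laser scanning cytometer after fixation and Draq5 staining. Readout from 24 h treatment of HEK293T cells carrying complementation-paired ER beta LBD (aa 310-547).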

[3] = molecular target: Estrogen receptor (Homo sapiens) (UniProt P03372); assay: OT_ERa_GFPERaERE_0480: Odyssey Thera (OT) 8-hour HeLa Transcription Induction Assay for Estrogen Receptor (AID 2283381; active = hit-call score of the fitted dose curve at least 0.9, where 1 is the maximum; inactive = score below 0.9)
Method in brief: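 HeLa cells dosed with compound and imaged by fluorescence microscopy at 8 h; GFP induction from an ERE reporter quantified by high-content image analysis and fitted as gain of signal against DMSO baseline.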

[4] = molecular target: Estrogen receptor (Homo sapiens) (UniProt P03372); assay: OT_ERa_GFPERaERE_0120: Odyssey Thera (OT) 2-hour HeLa Transcription Induction Assay for Estrogen Receptor (AID 2283382)
Method in brief: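 HeLa cells were dosed with test chemical and read 2 hours later for GFP-ERα/ERE-linked fluorescent protein induction by fluorescence microscopy. Gain-of-signal was fitted relative to DMSO baseline, quantified by high content image analysis.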

[5] = molecular target: Bile acid receptor (Homo sapiens) (UniProt Q96RI1); assay: OT_FXR_FXRSRC1_0480: Odyssey Thera (OT) 8-hour HEK293T Protein-Complementation Assay for Farnesoid X receptor/SRC-1 Co-activator (AID 2283383)
Method in brief: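 HEK293T cells expressing FXR and SRC-1 fused to reporter fragments were dosed with compound for 8 h; fluorescence from the reconstituted reporter marked co-activator recruitment. Gain of signal was fitted against the DMSO baseline.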

[6] = molecular target: Retinoic acid receptor RXR-alpha (Homo sapiens) (UniProt P19793); assay: OT_NURR1_NURR1RXRa_0480: Odyssey Thera (OT) 8-hour HEK293T Protein Complementation Assay for Nurr1/retinoid X receptor (RXR) (AID 2283385)
Method in brief: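 HEK293T cells expressing Nurr1 and RXRα fused to reporter fragments were dosed with compound for 8 hours. Complex formation was read as fluorescence intensity and analysed as gain of signal against DMSO as baseline.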

[7] = molecular target: Retinoic acid receptor RXR-alpha (Homo sapiens) (UniProt P19793); assay: OT_NURR1_NURR1RXRa_1440: Odyssey Thera (OT) 24-hour HEK293T Protein Complementation Assay for Nurr1/retinoid X receptor (RXR) (AID 2283386)
Method in brief: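 HEK293T cells were dosed with compound and read 24 h later by fluorescence intensity in a protein-fragment complementation format, where Nurr1–RXRα interaction reconstitutes a split reporter. Activity was fitted as gain of signal relative to DMSO baseline.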

[8] = CEETOX_H295R_11DCORT: CeeTox H295R High-throughput Steroidogenesis Assay for 11-Deoxycortisol (11DCORT) (AID 2283432; active = hit-call score of the fitted dose curve at least 0.9, where 1 is the maximum; inactive = score below 0.9;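 for AC50: 11-deoxycortisol secreted into the medium measured by LC-MS/MS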); settings: actives raise or lower the signal
Method in brief: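 Human adrenal H295R cells were prestimulated with 10 uM forskolin for 48 h, then exposed to test chemical (0.1% DMSO final) for 48 h. Medium 11-deoxycortisol was quantified by MTBE extraction and HPLC-MS/MS; bidirectional fitting relative to DMSO.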

[9] = CEETOX_H295R_OHPREG: CeeTox H295R High-throughput Steroidogenesis Assay for OH-Pregnenolone (OHPREG) (AID 2283434; active = hit-call score of the fitted dose curve at least 0.9, where 1 is the maximum; inactive = score below 0.9); settings: actives raise or lower the signal
Method in brief: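 Hormone levels in spent medium were measured by tandem mass spectrometry following liquid-liquid extraction. Cells (H295R) had been forskolin-stimulated (10 uM, 48 h) before a 48 h chemical exposure at 0.1% DMSO, with activity fitted in both directions against DMSO.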

[10] = CEETOX_H295R_OHPROG: CeeTox H295R High-throughput Steroidogenesis Assay for OH-Progesterone (OHPROG) (AID 2283435; active = hit-call score of the fitted dose curve at least 0.9, where 1 is the maximum; inactive = score below 0.9); settings: actives raise or lower the signal
Method in brief: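 H295R human adrenal cells were prestimulated 48 h with 10 uM forskolin, then exposed 48 h to test chemical (0.1% DMSO final). 17alpha-hydroxyprogesterone in medium was measured by HPLC-MS/MS after MTBE extraction; bidirectional fitting vs DMSO.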

[11] = CEETOX_H295R_CORTIC: CeeTox H295R High-throughput Steroidogenesis Assay for Corticosterone (CORTIC) (AID 2283437; active = hit-call score of the fitted dose curve at least 0.9, where 1 is the maximum; inactive = score below 0.9;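 note: corticosterone secreted into medium quantified by mass spectrometry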); settings: actives raise or lower the signal
Method in brief: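 Corticosterone secreted into medium is measured by reverse-phase HPLC with tandem MS following liquid-liquid extraction. Cells are forskolin-stimulated (10 uM, 48 h) before 48 h test exposure; activity fitted in both directions against DMSO.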

[12] = CEETOX_H295R_CORTISOL: CeeTox H295R High-throughput Steroidogenesis Assay for Cortisol (AID 2283438; active = hit-call score of the fitted dose curve at least 0.9, where 1 is the maximum; inactive = score below 0.9;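 note: cortisol secreted into medium quantified by LC-MS/MS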); settings: actives raise or lower the signal
Method in brief: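 H295R human adrenal cells were prestimulated 48 h with 10 uM forskolin, then exposed 48 h to test chemical (0.1% DMSO final). Medium cortisol was quantified by HPLC-MS/MS after MTBE extraction; bidirectional fitting relative to DMSO baseline.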

[13] = CEETOX_H295R_ESTRADIOL: CeeTox H295R High-throughput Steroidogenesis Assay for Estradiol (AID 2283440; active = hit-call score of the fitted dose curve at least 0.9, where 1 is the maximum; inactive = score below 0.9;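 note: estradiol secreted into medium quantified by LC-MS/MS after dansyl derivatisation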); settings: actives raise or lower the signal
Method in brief: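 Following OECD 456 with minor changes, H295R cells received 10 uM forskolin for 48 h and then test chemical for 48 h. Hormone output was read by HPLC-MS/MS, with cytotoxic concentrations diluted until MTT viability reached ≥70%.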

[14] = CEETOX_H295R_ESTRONE: CeeTox H295R High-throughput Steroidogenesis Assay for Estrone (AID 2283441; active = hit-call score of the fitted dose curve at least 0.9, where 1 is the maximum; inactive = score below 0.9;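 note: estrone secreted into medium measured by LC-MS/MS after dansyl derivatization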); settings: actives raise or lower the signal
Method in brief: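 H295R cells; 48 h forskolin (10 uM) prestimulation; 48 h compound exposure, 0.1% DMSO final. Medium estrone: MTBE extraction, dansyl derivatization, HPLC-MS/MS. Bidirectional fit vs DMSO.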

[15] = CEETOX_H295R_PROG: CeeTox H295R High-throughput Steroidogenesis Assay for Progesterone (PROG) (AID 2283442; active = hit-call score of the fitted dose curve at least 0.9, where 1 is the maximum; inactive = score below 0.9;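 for AC50: human H295R adrenal cells primed with 10 µM forskolin before dosing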); settings: actives raise or lower the signal
Method in brief: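 Adrenal H295R line, forskolin-stimulated (10 uM, 48 h) before dosing. 48 h exposure, 0.1% DMSO vehicle. Secreted progesterone by reverse-phase HPLC with ESI+ MS/MS quantification; DMSO-normalised bidirectional curve fit.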

[16] = molecular target: Agonist Androgen Response Element (ARE), AR (gene 367) (UniProt P10275); assay: OT_AR_ARELUC_AG_1440: Odyssey Thera (OT) 24-hour CHO-K1 Luciferase Assay for Agonist Androgen Response Element (ARE) (AID 2283379)
Method in brief: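 Agonist mode, 24 h exposure in CHO-K1 ARE-luciferase cells; values reflect luminescence induction over vehicle.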

[17] = molecular target: Peroxisome proliferator-activated receptor gamma (Homo sapiens) (UniProt P37231); assay: OT_PPARg_PPARgSRC1_0480: Odyssey Thera (OT) 8-hour Protein-Complementation Assay for Peroxisome Proliferator-activated Receptor Gamma / SRC-1 Co-activator (AID 2283387);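 note: nuclear to cytoplasmic split Venus YFP fluorescence ratio reporting PPARg SRC-1 interaction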
Method in brief: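 Protein-fragment complementation of split Venus YFP reports PPARg/SRC-1 interaction in HEK293T (transfected 48 h before treatment), exposed 8 h. Readout: N/C fluorescence ratio at 488 nm from imaging, Draq5 for segmentation, positive fit relative to DMSO.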

[18] = molecular target: Peroxisome proliferator-activated receptor gamma (Homo sapiens) (UniProt P37231); assay: OT_PPARg_PPARgSRC1_1440: Odyssey Thera (OT) 24-hour Protein-Complementation Assay for Peroxisome Proliferator-activated Receptor Gamma/ SRC-1 Co-activator (AID 2283388);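 note: nuclear to cytoplasmic ratio of reconstituted Venus YFP fluorescence in fixed imaged cells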
Method in brief: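 Transient HEK293T, YFP fragments 1-158/159-239 (mutant IFP1/IFP2) fused to PPARg/SRC-1; 24 h dosing; fix 4% formaldehyde, Draq5; Opera imaging 488/635 nm; N/C ratio, gain vs DMSO.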

[19] = CEETOX_H295R_ANDR: CeeTox H295R High-throughput Steroidogenesis Assay for Androstenedione (ANDR) (AID 2283436; active = hit-call score of the fitted dose curve at least 0.9, where 1 is the maximum; inactive = score below 0.9); settings: actives raise or lower the signal
Method in brief: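 Read-out is androstenedione secreted into medium, measured by tandem mass spectrometry after liquid-liquid extraction. Cells were H295R, dosed for 48 h per modified OECD 456; activity fitted in both directions relative to DMSO.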

Measured: AC50

Chain of mouse Estrogen Receptor alpha (Era), Esr1 (gene 13982) (P19785 whole entry, looked up): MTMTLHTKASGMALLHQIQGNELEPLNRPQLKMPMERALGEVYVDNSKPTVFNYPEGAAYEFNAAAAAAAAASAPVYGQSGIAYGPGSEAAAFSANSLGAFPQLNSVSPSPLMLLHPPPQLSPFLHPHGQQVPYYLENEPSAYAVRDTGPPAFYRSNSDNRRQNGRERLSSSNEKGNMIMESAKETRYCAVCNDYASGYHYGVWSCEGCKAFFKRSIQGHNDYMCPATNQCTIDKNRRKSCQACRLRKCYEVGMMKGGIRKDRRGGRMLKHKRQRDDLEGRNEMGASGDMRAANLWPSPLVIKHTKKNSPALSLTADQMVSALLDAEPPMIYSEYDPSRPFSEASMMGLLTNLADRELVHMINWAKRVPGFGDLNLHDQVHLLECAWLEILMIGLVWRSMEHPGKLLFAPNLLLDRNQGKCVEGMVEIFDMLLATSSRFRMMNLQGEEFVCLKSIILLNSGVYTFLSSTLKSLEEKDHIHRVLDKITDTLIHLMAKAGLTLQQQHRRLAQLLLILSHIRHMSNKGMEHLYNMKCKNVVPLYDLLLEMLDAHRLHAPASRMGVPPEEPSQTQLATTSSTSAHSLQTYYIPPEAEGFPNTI
Chain of Retinoic acid receptor RXR-alpha (Homo sapiens) (P19793 whole entry, looked up, the tested form may be a part): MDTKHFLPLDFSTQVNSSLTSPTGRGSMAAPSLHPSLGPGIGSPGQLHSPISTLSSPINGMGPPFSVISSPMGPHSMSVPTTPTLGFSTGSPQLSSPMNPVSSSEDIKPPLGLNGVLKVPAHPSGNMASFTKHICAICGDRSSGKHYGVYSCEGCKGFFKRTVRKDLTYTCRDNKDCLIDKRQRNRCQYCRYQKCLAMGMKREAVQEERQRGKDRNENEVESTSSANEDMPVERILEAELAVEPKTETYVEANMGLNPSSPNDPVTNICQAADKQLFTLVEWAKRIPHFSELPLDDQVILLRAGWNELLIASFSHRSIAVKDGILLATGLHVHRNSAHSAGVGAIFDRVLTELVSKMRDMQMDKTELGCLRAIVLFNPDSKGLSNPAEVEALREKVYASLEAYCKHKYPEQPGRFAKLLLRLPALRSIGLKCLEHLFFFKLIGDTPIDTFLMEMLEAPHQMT
Chain of Estrogen receptor beta (Homo sapiens) (Q92731 whole entry, looked up, the tested form may be a part): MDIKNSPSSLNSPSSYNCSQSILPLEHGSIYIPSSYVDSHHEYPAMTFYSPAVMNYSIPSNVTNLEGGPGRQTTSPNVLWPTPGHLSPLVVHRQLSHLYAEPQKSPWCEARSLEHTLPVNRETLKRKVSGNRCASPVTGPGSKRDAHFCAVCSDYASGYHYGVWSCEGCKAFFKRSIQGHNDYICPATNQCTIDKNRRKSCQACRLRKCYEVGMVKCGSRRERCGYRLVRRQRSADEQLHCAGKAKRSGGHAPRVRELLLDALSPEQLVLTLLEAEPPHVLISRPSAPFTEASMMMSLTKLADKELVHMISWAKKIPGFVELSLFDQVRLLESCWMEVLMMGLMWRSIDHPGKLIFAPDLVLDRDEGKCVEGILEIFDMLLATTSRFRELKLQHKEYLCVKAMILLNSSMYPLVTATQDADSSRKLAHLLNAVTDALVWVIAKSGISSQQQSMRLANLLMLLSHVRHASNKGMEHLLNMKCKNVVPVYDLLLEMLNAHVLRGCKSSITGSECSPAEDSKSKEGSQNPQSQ
Chain of Bile acid receptor (Homo sapiens) (Q96RI1 whole entry, looked up, the tested form may be a part): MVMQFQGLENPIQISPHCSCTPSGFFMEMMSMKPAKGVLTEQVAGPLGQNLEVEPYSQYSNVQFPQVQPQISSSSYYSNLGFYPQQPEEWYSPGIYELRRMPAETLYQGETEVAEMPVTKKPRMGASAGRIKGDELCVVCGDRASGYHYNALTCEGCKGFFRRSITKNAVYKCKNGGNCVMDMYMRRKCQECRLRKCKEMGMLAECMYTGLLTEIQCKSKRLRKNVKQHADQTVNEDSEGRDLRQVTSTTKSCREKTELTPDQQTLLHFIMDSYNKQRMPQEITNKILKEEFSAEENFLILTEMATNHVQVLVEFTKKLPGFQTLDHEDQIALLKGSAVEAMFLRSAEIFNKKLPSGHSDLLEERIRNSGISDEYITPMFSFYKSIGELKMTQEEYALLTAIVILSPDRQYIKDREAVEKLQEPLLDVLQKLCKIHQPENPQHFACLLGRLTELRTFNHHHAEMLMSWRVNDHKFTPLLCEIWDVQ
Chain of Peroxisome proliferator-activated receptor gamma (Homo sapiens) (P37231 whole entry, looked up, the tested form may be a part): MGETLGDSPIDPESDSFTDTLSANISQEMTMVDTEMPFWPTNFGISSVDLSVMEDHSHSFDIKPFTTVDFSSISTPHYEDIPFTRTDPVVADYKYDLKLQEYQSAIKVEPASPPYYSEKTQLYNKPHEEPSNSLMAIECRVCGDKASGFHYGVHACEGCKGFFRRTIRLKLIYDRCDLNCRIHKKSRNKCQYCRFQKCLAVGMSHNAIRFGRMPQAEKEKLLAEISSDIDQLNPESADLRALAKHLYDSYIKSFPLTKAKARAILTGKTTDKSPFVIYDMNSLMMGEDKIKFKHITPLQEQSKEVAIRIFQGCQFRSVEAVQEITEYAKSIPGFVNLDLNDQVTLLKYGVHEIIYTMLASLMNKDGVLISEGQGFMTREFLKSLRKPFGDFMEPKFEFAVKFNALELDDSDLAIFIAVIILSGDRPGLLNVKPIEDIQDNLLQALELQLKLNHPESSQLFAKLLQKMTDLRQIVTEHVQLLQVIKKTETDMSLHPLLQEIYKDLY
Chain of Agonist Androgen Response Element (ARE), AR (gene 367) (P10275 whole entry, looked up): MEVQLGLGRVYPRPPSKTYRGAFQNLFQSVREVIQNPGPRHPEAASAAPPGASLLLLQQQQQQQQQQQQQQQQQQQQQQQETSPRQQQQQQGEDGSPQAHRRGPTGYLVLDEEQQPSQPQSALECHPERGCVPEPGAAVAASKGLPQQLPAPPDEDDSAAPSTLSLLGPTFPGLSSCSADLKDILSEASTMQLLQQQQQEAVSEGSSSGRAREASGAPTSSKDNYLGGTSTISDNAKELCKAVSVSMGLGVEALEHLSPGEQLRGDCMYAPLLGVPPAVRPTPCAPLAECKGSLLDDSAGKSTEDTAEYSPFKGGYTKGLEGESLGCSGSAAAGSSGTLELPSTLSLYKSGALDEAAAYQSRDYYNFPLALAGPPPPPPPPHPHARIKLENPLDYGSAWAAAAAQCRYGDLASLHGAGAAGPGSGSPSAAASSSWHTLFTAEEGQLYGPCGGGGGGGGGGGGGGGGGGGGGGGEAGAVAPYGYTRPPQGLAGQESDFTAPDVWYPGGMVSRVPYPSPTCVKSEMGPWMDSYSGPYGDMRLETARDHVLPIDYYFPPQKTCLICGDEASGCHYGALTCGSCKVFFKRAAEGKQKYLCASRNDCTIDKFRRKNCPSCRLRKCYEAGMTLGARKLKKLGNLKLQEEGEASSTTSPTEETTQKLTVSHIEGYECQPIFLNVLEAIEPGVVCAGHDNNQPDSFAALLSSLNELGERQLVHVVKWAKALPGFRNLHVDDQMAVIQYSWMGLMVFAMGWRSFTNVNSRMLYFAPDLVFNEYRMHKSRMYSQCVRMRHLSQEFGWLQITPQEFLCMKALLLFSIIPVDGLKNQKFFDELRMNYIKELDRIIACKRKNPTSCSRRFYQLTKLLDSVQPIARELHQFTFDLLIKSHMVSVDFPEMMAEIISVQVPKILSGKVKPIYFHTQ
Chain of Estrogen receptor (Homo sapiens) (P03372 whole entry, looked up): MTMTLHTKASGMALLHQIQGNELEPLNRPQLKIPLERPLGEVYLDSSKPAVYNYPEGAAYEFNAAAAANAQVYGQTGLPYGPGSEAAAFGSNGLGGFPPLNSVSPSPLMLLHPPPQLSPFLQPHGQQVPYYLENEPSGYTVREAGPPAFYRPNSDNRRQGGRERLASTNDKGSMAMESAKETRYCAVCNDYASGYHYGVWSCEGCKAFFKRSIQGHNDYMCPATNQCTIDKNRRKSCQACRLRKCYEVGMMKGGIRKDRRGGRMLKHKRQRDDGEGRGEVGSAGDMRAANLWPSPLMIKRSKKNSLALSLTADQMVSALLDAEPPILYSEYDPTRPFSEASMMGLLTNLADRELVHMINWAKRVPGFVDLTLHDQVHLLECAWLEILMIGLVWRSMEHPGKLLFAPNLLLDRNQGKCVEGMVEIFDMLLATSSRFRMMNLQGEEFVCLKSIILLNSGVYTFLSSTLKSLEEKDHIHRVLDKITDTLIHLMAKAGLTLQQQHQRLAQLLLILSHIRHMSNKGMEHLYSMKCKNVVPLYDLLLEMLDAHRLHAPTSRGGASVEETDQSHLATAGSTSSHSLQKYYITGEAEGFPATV

CCCCCC(=O)O[C@]1(C(C)=O)CC[C@H]2[C@@H]3CCC4=CC(=O)CC[C@]4(C)[C@H]3CC[C@@]21C
active: [2] 12.6 µM | [5] 5.16 µM | [6] 11.9 µM | [7] 26.3 µM | [8] 13.3 µM | [9] 11.4 µM | [12] 6.66 µM | [13] 13.4 µM | [14] 13.2 µM | [15] 4.56 µM
inactive: [1] | [3] | [4] | [10] | [11]

O=S1(=O)CC(Cl)(Cl)C(Cl)(Cl)C1
inactive: [1]

CCc1cccc(O)c1
inactive: [1] | [2] | [3] | [4] | [5] | [7]

OC[C@H]1O[C@@H](O[C@H]2[C@H](O)[C@@H](O)[C@H](O)O[C@@H]2CO)[C@H](O)[C@@H](O)[C@H]1O
inactive: [16] | [2] | [3] | [4] | [5] | [17] | [18]

CC(C)(C)c1cccc(O)c1
not listed: [1] | [2] | [5] | [13] | [14] | [17] | [18]
inactive: all other assays above

FC(F)(F)c1ccc(Cl)c(Cl)c1
inactive: [1] | [16] | [2] | [3] | [4] | [7] | [17] | [18]

— PubChem BioAssay (EPA / NIEHS)
